Source: PubChem BioAssay (National Center for Advancing Translational Sciences (NCATS))
Most compounds without a hit are left out; they make up all but 2.4% or so of the library.
FEN1 inhibitor = human FEN1 inhibition; 390,000 compounds, 0.35% hits; P39748; Potency, µM (highest dose often 114 µM), without a hit: top-dose activity change, negative = inhibition, actives largely listed as inhibitors; Recombinant FEN1 flap cleavage, fluorescence, 15 min; note: potency is the fitted concentration of half-maximal effect; % is set by controls: 0 for no effect and ±100 for the full control effect; nearly all actives have a fitted effect of over 65% in size
Target sequence (P39748 whole entry, looked up): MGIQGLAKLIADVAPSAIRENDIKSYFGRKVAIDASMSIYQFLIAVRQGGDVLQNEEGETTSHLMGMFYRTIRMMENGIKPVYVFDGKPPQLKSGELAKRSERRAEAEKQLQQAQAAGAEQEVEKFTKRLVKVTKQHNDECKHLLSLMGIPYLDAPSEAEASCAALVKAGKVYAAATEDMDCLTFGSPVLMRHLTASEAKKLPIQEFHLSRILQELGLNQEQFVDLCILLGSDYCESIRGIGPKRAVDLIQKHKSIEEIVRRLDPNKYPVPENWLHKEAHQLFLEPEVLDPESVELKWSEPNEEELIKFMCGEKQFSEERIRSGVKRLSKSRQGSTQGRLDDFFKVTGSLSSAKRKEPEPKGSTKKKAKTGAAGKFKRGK
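Recombinant FEN1 (10 nM) was preincubated with pin-transferred compounds for 15 min at room temperature, then flap DNA substrate (50 nM final) was added. Plates were read at 0 and 15 min, and normalized concentration–response data were fitted to a four-parameter Hill equation.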
Pol eta inh-1 = blocks human DNA polymerase eta activity; Potency, µM (highest dose often 114 µM), without a hit: at the highest dose activity change, negative = inhibition, usual class: inhibitors; 390,000 compounds, 1.2% hits; recombinant Pol eta, fluorescent DNA replication assay; note: potency is the fitted concentration of half-maximal effect; % is set by controls: 0 for no effect and ±100 for the full control effect
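Pol eta (10 nM) was preincubated with compounds for 15 min at room temperature, after which fluorescent replication substrate (50 nM final) was added to start the reaction. Fluorescence was read kinetically at 0 and 10 min.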
Pol kappa inh-1 = DNA polymerase kappa (human) inhibition; Q9UBT6; Potency, µM (series often up to 107 µM), for inactives: at the top dose activity, negative = inhibition, usual class: inhibitors; 400,000 compounds, 0.53% hits; purified Pol kappa, fluorescent DNA synthesis assay, 10 min; note: potency is the fitted concentration of half-maximal effect; % is set by controls: 0 for no effect and ±100 for the full control effect
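Kinetic fluorescence readout at 0 and 10 min followed reaction start with substrate at 50 nM final. Beforehand, enzyme (10 nM Pol kappa) stood 15 min with compound at room temperature; buffer-only wells were negative controls.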
TDP1 inh = blocks human tyrosyl-DNA phosphodiesterase 1 | 350,000 compounds, 0.28% hits | Potency, µM (titrated, usually from 130 µM), without a hit: top-dose activity change, negative = inhibition, hits mostly inhibitors | Q9NUW8 | recombinant TDP1, AlphaScreen DNA substrate cleavage; note: potency is the fitted concentration of half-maximal effect; % is set by controls: 0 for no effect and ±100 for the full control effect; nearly all actives have a fitted effect of over 40% in size
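Recombinant E. coli-expressed Tdp1 (1 nM) preincubated with compound 15 min at RT, then 5'-biotin/3'-phosphotyrosine-FITC DNA substrate (15 nM) added for 5 min. AlphaScreen beads (10 ug/ml) added, 10 min RT; tyrosine-FITC cleavage read as signal loss.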
Pol beta inh-1 = blocks human DNA polymerase beta activity | AID 485314 | 340,000 compounds, 1.3% hits | Potency, µM (top dose mostly 114 µM), inactives show at the highest dose activity change, negative = inhibition, actives largely listed as inhibitors | Pol beta primer extension/strand displacement, fluorescence kinetic | P06746; note: potency is the fitted concentration of half-maximal effect; % is set by controls: 0 for no effect and ±100 for the full control effect
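10 nM enzyme + cpd, 15 min RT; start with substrate 50 nM final; read 0 min and after 10 min RT. Corrected, normalized data; 4-parameter Hill curve fit.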
POLI inh = inhibitors of human DNA polymerase iota | Q9UNA4 | 390,000 compounds, 1% hits | Potency, µM (series often up to 115 µM), inactives show at the highest dose activity, negative = inhibition, usual class: inhibitors | Pol iota fluorescent replication assay, 10 min; note: potency is the fitted concentration of half-maximal effect
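Fluorescent replication assay read twice, at 0 min and 10 min after adding 50 nM (final) substrate. Enzyme (10 nM) and compounds were first incubated 15 min at room temperature; enzyme-free buffer wells were negative controls.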
Pol beta inh-2 = Inhibitors of human DNA polymerase beta, hit validation; shares compounds with Pol beta inh-1; Pol beta primer extension/strand displacement, fluorescence kinetic; Potency, µM, hits mostly inhibitors; 250 compounds, 87% hits; AID 540280; calls by dose curve; note: potency is the fitted concentration of half-maximal effect
Klenow counter = inhibits Klenow fragment polymerase in counter-screen. shares compounds with Pol beta inh-1. Klenow exo- polymerase counter-screen, fluorescent DNA substrate. 250 tested, under 10 active. AID 540300. activity change, negative = inhibition, % at 57.1 µM
HIV RT counter = counter-screen for DNA polymerase beta inhibitors: HIV-1 RT inhibition; shares compounds with Pol beta inh-1; HIV-1 RT polymerase activity, counter-screen; activity % (negative = inhibition, positive = activation), % at 57.1 µM; 250 tested, under 10 active; AID 540301
POLB inh gel = DNA polymerase beta inhibition, radiolabeled validation. radiolabeled primer extension gel assay, phosphorimager. shares compounds with Pol beta inh-1. 110 compounds, 91% hits. AID 540325. inhibition, % at 10 µM;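 active = inhibition at 10 µM of 30% or more; inconclusive = no clear call, values can overlap the other calls; inactive = inhibition at 10 µM under 30%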
Pol iota confirm = Inhibitors of human DNA polymerase iota, confirmation | shares compounds with Pol kappa inh-1 | Pol iota primer extension, TAMRA/BHQ fluorescence | Potency, µM, most hits filed as inhibitors | 1,500 compounds, 77% hits; note: potency is the fitted concentration of half-maximal effect
Pol kappa inh-2 = Pol kappa (human) inhibition, cherry-pick confirmation. shares compounds with Pol eta inh-1. purified Pol-kappa, fluorescent strand-displacement substrate. Potency, µM, hits mostly inhibitors. 920 compounds, 76% hits; note: potency is the fitted concentration of half-maximal effect
Pol eta inh-2 = Pol eta (human) inhibition, cherry-pick confirmation; shares compounds with Pol eta inh-1; Pol eta primer extension, TAMRA/BHQ fluorescence, 10 min; Potency, µM, most hits filed as inhibitors; 2,600 compounds, 64% hits; AID 720502; note: potency is the fitted concentration of half-maximal effect
Active calls of the source: *; ? = inconclusive; . = no result shown; [ ] = dose if it differs, or a comment. Unless noted, calls come from the whole dose curve; as a rule, active = well fitted curve in the direction sought with a large enough effect; inconclusive = small, poorly fitted or top-dose-only effect, or another doubt; inactive = no such curve, though single readings can be large; an effect the other way counts as inactive or inconclusive.

SMILES	FEN1 inhibitor	Pol eta inh-1	Pol kappa inh-1	TDP1 inh	Pol beta inh-1	POLI inh	Pol beta inh-2	Klenow counter	HIV RT counter	Pol iota confirm	Pol eta inh-2	others
COc1cc(/C=C2\C(=N)N3N=C(C)SC3=NC2=O)cc(OC)c1OCCOc1ccccc1C	-16.8%	-8.6%	-12.7%	.	3.7%	?	.	.	.	.	.
NC(=O)Cc1cn(-c2ncc(C(F)(F)F)cc2Cl)c2ccccc12	-2.1%	-24.6%	-5.7%	0.0%	3.9%	22.5%	.	.	.	.	.
O=S(=O)(c1cccc(O)c1)N1CCN(S(=O)(=O)c2c(F)cccc2F)CC1	.	.	.	0.8%	.	.	.	.	.	.	.
Cc1c2cnn(CC(=O)Nc3c(F)c(F)cc(F)c3F)c(=O)c2c(C)n1Cc1ccccc1F	79.4µM*	39.8µM*	44.7µM*	-13.2%	6.31µM*	17.8µM*	6.31*	-33.1	-6.0	29.9*	60.1*
CCc1cccc(C)c1NC(=O)C1CCN(S(=O)(=O)c2cc(Br)cc3c2N(C(C)=O)CC3)CC1	-5.5%	-6.6%	-3.9%	1.8%	?	-29.4%	.	.	.	.	.
CC1CCCCC12NC(=O)N(CC(=O)Nc1ccc(OC(F)F)cc1)C2=O (stereo not given)	12.4%	-12.5%	-11.5%	0.3%	.	-0.4%	.	.	.	.	.
Cc1ccc(N2C(=O)[C@@H]3[C@H](C2=O)C2c4ccccc4C=CN2[C@@H]3C(=O)c2ccco2)cc1 (stereo not given in full)	-6.1%	?	-23.2%	10.0%	6.0%	?	.	.	.	.	.
O=C(Nc1ccc(C(=O)N2CCOCC2)cc1)C1CCC1	0.6%	-18.4%	5.8%	.	.	25.7%	.	.	.	.	.
CCc1nnc(NC(=O)c2cc(-c3ccco3)nc3ccccc23)s1	?	15.8µM*	25.1µM*	-3.5%	8.91µM*	1.26µM*	20*	-10.6	33.1	?	75.7*
COC(=O)c1c(NC(=O)COC(=O)c2ccc(NC(=O)CC#N)cc2)sc2c1CCCCC2	?	28.2µM*	50.1µM*	2.7%	8.91µM*	14.1µM*	6.31*	-20.8	16.4	23.8*	30.1*	Pol kappa inh-2=16.8*
CC(=O)Nc1ccc(C(=O)Nc2cccc(-c3cnc4ccccc4n3)c2)cc1	2.1%	?	-11.6%	.	4.47µM*	0.9%	14.1*	-30.8	-9.7	29.9*	?	Pol kappa inh-2=47.4*
O=C(Cn1cc(COc2cc(F)cc(F)c2)nn1)c1ccc(O)cc1	-10.9%	-11.0%	0.2%	.	.	8.3%	.	.	.	.	.
Cc1ccc(C(CCN(Cc2ccccc2)C(=O)c2ccco2)c2ccco2)cc1 (stereo not given)	-4.5%	17.8µM*	50.1µM*	-3.1%	10µM*	20µM*	15.8*	-7.9	-9.3	.	84.9*
C=CCOc1cccc(C2C(C(=O)c3ccco3)=C(O)C(=O)N2Cc2ccco2)c1 (stereo not given)	-10.8%	?	-12.9%	.	3.1%	?	.	.	.	.	?
Cc1ccc(Cl)cc1NC(=O)CN1C(=O)CCc2ccccc21	5.9%	-9.5%	1.5%	0.0%	0.5%	17.0%	.	.	.	.	.
Cc1nc(N2CCCC2)ncc1C(=O)NCc1ccccc1Cl	17.7%	.	-9.1%[60.1 µM]	1.2%	-9.3%	2.9%	.	.	.	.	.
Cc1ccc2nc(/C(C#N)=C/c3ccc(-c4cccc([N+](=O)[O-])c4)o3)[nH]c2c1	44.7µM*	?	-31.4%	2.7%	5.01µM*	10µM*	5.62*	-39.0	31.9	?	75.7*
Cc1ccc(-c2nc3c4ccccc4[nH]c(=O)n3n2)cc1	-3.9%	?	12.3%	0.9%	-20.0%	25.8%	.	.	.	?	?
Cc1ccc(C)c(NC(=O)CCn2nc(C)c3c(C)n(-c4ccccc4)nc3c2=O)c1	34.4%	-8.0%	-4.9%	5.6%	24.4%	-22.7%	.	.	.	.	.
COc1ccc(NC(=O)C2(S(=O)(=O)c3ccc(C)cc3)CC2)c(OC)c1	2.2%	-23.8%	3.7%	0.0%	5.8%	33.1%	.	.	.	.	.
Cc1cc(=O)oc2cc(OCc3ccc(C(=O)OCC(=O)NC4CCS(=O)(=O)C4)cc3)ccc12 (stereo not given)	-22.7%	22.4µM*	79.4µM*	8.91µM*	3.55µM*	20µM*	25.1*	-19.6	-3.8	37.7*	26.9*	POLB inh gel=74.8*
O=C(NC1CCC(O)CC1)c1cc(-c2ccco2)nc2ccccc12 (stereo not given)	-23.8%	25.1µM*	?	.	12.6µM*	35.5µM*	28.2*	-17.0	40.7	67*	75.7*	POLB inh gel=83.6*
Cc1nc2cc(-c3ccsc3-n3c(C)ccc3C)[nH]n2c(=O)c1Cl	?	25.1µM*	?	.	10µM*	?	28.2*	-4.2	-5.8	.	30.1*	POLB inh gel=73.7*;Pol kappa inh-2=29.9*
CSc1nc(SCC(=O)O)c2sc3nc(-c4ccccc4)c4c(c3c2n1)CCC4	?	?	?	?	2.51µM*	?	3.98*	?	-3.5	15*	67.5*
Cc1ccc(SCC(=O)c2ccc(CC(=O)O)s2)cc1	-3.4%	50.1µM*	?	.	11.2µM*	?	31.6*	-6.5	-15.2	.	75.7*
COCCn1c(C)cc(C(=O)COC(=O)c2cc3c(s2)CCC3)c1C	-27.0%	8.91µM*	39.8µM*	.	10µM*	?	31.6*	-23.5	26.2	37.7*	67.5*	POLB inh gel=84.2*
O=C(CCCN1C(=O)/C(=C\c2cccs2)SC1=S)Nc1ccc(C(=O)O)cc1	-6.1%	-13.0%	-24.5%	3.7%	-3.1%	?	.	.	.	.	.
Cc1ccc(CNC(=O)c2ccc(-n3cccc3)cc2)cc1	?	12.6µM*	22.4µM*	12.6µM*	6.31µM*	14.1µM*	8.91*	-26.5	20.9	18.9*	30.1*	Pol kappa inh-2=18.9*
